# Assay results taken from PubChem BioAssay AID1259343 (VanderVen Lab, College of Veterinary Medicine, Cornell …, 2017).
# Hit rate of the full screen: of about 6,200 compounds, about 2,900 (47%) were called active. Cut-off read from the data, not from the text of the source: active = inhibition above about 50%; inactive = the rest. So high a share suggests a set chosen from earlier hits. The list shows a part of the results.
# Assay: Mycobacterium tuberculosis growth inhibition, primary screen (AID 1259343)
# Conditions: inhibition: at 10 µM, hits give high values; outcome: 10 uM
row,Compound,inhibition
1,Clc1ccc(-c2csc(-c3cnccn3)n2)s1,17.5% (inactive)
2,Fc1c(F)c(F)c(NN=Cc2ccc3c(c2)OCO3)c(F)c1F,89.5% (active)
3,CC(C)Oc1ccc(CCNC(=O)c2cc(COc3ccc(F)c(F)c3)on2)cc1,inactive
4,COc1ccc(N2CCN(C(=O)CCl)CC2)cc1,77.2% (active)
5,COc1cccc(-c2ccc(NC(=O)C3CCCN(Cc4nccs4)C3)cc2)c1 (centres undefined),48.2% (inactive)
6,O=C1CC(=O)CC2(CCCC2)C1,22.1% (inactive)
7,S=c1oc(-c2sc3ccccc3c2Cl)nn1CN1CCOCC1,1.82% (inactive)
8,O=C(Nc1ccc(Cl)cc1)c1c(Cl)nsc1Cl,68.1% (active)
9,Oc1ccccc1CN1CCCC(Nc2cccc(F)c2)C1 (centres undefined),72.9% (active)
10,CCC(=O)Nc1cc(C)nn1-c1nc(C)c(C)c(=O)[nH]1,99.7% (active)
11,COc1ccc(C2Oc3ccccc3C3CC(c4ccccc4)=NN32)cc1OC (centres undefined),-33.1% (inactive)
12,O=C(O)C1CC=CCC1C(=O)Nc1ccc(N2CCN(c3cccc(Cl)c3Cl)CC2)cc1 (centres undefined),21.6% (inactive)
13,Cc1ccc(C2CC(c3cccc(F)c3)=NN2C(=O)CN2CCC(Cc3ccccc3)CC2)cc1 (centres undefined),42.1% (inactive)
14,CC(C)=NNc1nc(Cl)c(C#N)c(Cl)c1Cl,102% (active)
15,O=S(=O)(/C=C/c1ccccc1)Nc1ccc(Cl)cc1F,81.5% (active)
16,Cc1nc(N)sc1N=Nc1ccc(Br)cc1,23.2% (inactive)
17,O=C(CCl)NC(=O)NCc1cccs1,-19.2% (inactive)
18,Cc1cc(=O)[nH]c(-n2nc(C)cc2NC(=O)Cc2cccs2)n1,101% (active)
19,CCCn1cc(NC(=O)c2cc(-c3ccccc3)on2)cn1,85.3% (active)
20,CCNC(=O)CCC(=O)Nc1ccc(OC2CCCC2)c(F)c1,92.8% (active)
21,O=C(NC1=NCCS1)c1sc2cc(F)ccc2c1Cl,5.48% (inactive)
22,COc1ccc(C2C=C(c3ccccc3)Nc3nnnn32)cc1 (centres undefined),78.5% (active)

row,Compound,inhibition
1,Cc1ccc(-c2csc(NC(=O)c3c(C)noc3C)n2)s1,24.1% (inactive)
2,Cc1cc(NC(=O)C2(C)CCOCC2)nc(C(C)C)n1,-0.19% (inactive)
3,Cc1cccc(-c2ccc(NC(=O)C3CCN(C(=O)c4cscn4)CC3)cc2)c1,93% (active)
4,CS(=O)(=O)c1ccc(CCNc2ccc(Cl)c(C#N)n2)cc1,24.5% (inactive)
5,CCC(=O)NCC1CN(c2ccc(OC)cc2)C(=O)O1 (centres undefined),83% (active)
6,CC1CCc2c(Cl)cc(Cl)c(O)c2N1 (centres undefined),103% (active)
7,Brc1ccc2c(c1)C1CC(c3cccs3)=NN1C(c1cccnc1)O2 (centres undefined),97.9% (active)
8,O=c1nc(/C=C/c2ccc(Br)cc2)cc(C(F)(F)F)[nH]1,100% (active)
9,CCc1c(C)c(C#N)c2[nH]c3ccccc3n2c1=S,40.8% (inactive)
10,O=C(NCc1ccc(Cl)cc1)c1c(O)nc2sccn2c1=O,81.1% (active)
11,C=C(C)Cn1c(SCCCC)nc2c1c(=O)[nH]c(=O)n2C,-35.9% (inactive)
12,CCCCN(CCCC)c1nc(OC)nc(-n2nnc(C(C)=O)c2C)n1,15% (inactive)
13,c1ccc(-c2cc(CSc3nnnn3C3CC3)no2)cc1,84.1% (active)
14,Cc1cc(C(=O)Nc2nc(C(C)(C)C)cs2)c(C)o1,60.2% (active)
15,Cc1ccc(S(=O)(=O)Nc2ccc(Cl)c(C#N)c2)cc1,-29.9% (inactive)
16,CCCn1ncc(CN2CCOC(c3ccc(Cl)c(Cl)c3)C2)c1C (centres undefined),7.23% (inactive)
17,CCN(CC(C)C#N)C(=O)Nc1ccc(-c2csnn2)cc1 (centres undefined),80.5% (active)
18,Cc1cc(C(C)(C)C)cc(C)c1CCN1CN(CCO)c2nc3ccccc3n2C1,66.6% (active)
19,Cc1ccc(C#N)cc1NC(=O)c1ccc(C(F)(F)F)cc1,-17.1% (inactive)
20,COc1cccc(Nc2nccc3c2cc(-c2ccc(N(C)C)cc2)n3C)c1,81.2% (active)
21,COc1ccc(NS(=O)(=O)c2ccc(Cl)c(Cl)c2)cc1,86.7% (active)
22,OC(c1ccccc1)C1CCN(c2cncc(Cl)n2)CC1 (centres undefined),44.6% (inactive)

row,Compound,inhibition
1,O=C(c1ccc(-c2ccccc2)cc1)C1CCCN(C(=O)CSc2ncccn2)C1 (centres undefined),9.54% (inactive)
2,CC(NC(=O)CC1C=CCC1)c1ccc(C(F)(F)F)cc1 (centres undefined),12.8% (inactive)
3,Cc1cc(-c2ccc(NC3=NCCCS3)cc2)nc2ccccc12,20.2% (inactive)
4,O=C(CSc1ncnc2sc3c(c12)CCCC3)N1CCOCC1,102% (active)
5,CCn1c(O)c(C=NC2CCCCCC2)c(=O)n(CC)c1=S,102% (active)
6,CCc1c(C)nc(-n2nc(C)cc2NC(=O)c2ccc(F)c(F)c2)[nH]c1=O,99.7% (active)
7,Cc1ccc2nc(-c3ccccn3)c(NC(C)(C)CC(C)(C)C)n2c1,101% (active)
8,O=S(=O)(Nc1cccc(Br)c1)c1ccc(Br)s1,97.3% (active)
9,C=CS(=O)(=O)Oc1ccccc1,78.9% (active)
10,O=C(NCC(c1ccco1)N1CCc2ccccc21)C(=O)Nc1ccccc1[N+](=O)[O-] (centres undefined),5.43% (inactive)
11,COC(=O)c1ccc(CN(Cc2cccc(OC)c2OC)C2CC2)o1,83.8% (active)
12,Nc1cc([N+](=O)[O-])ccc1NS(=O)(=O)c1ccc(Cl)cc1,-52.1% (inactive)
13,O=S(=O)(/C=C/c1ccccc1)NC12CC3CC(CC(C3)C1)C2,-12.7% (inactive)
14,COc1ccc(Cl)cc1NCC(=O)N1CCc2sccc2C1,83.7% (active)
15,CCCc1cc(=O)[nH]c(-n2nc(C)cc2NC(=O)c2ccc(C)cc2)n1,101% (active)
16,CC1CCc2sc(C(=O)NCc3ccc4c(c3)OCO4)cc2C1 (centres undefined),-11% (inactive)
17,O=C(Nc1ccc(F)cc1F)C1CCN(C(=O)c2cccnc2)CC1,85.7% (active)
18,c1ccc(-c2ccc(CCC3CCN(Cc4cccs4)CC3)cc2)cc1,43.2% (inactive)
19,O=[N+]([O-])c1cnc(Nc2ccccc2O)c([N+](=O)[O-])c1,26.1% (inactive)
20,COc1cc(OC)c(OC)cc1C=NNc1ccc(F)cc1F,84.3% (active)
21,CCCCCCCCN1C(=O)CC(=O)NC1=S,27.6% (inactive)
22,COc1cc2c(cc1O)C(SC)=NC(C)(C)C2,55.5% (active)

row,Compound,inhibition
1,CC1=CC(=NNc2ccc(S(N)(=O)=O)cc2[N+](=O)[O-])CC(C)(C)C1,-10.6% (inactive)
2,c1ccc2[nH]c(-c3ccc(OCc4nc(CC5CC5)no4)cc3)nc2c1,10.7% (inactive)
3,O=C1OC(c2ccccc2Br)=NC1=Cc1ccc2ccccc2c1,-28.9% (inactive)
4,CCCSc1nnc(SCC(=O)Nc2nc(C)cs2)s1,90.9% (active)
5,CC1(C)CC[C@@]2(C(=O)O)C(C1)C1=CCC3[C@@]4(C)CC[C@H](O)C(C)(C)C4CC[C@@]3(C)[C@]1(C)C[C@@H]2O (some centres undefined),69.3% (active)
6,CCCC1CC(=O)CC(=O)C1,-33.8% (inactive)
7,CCOc1ccc2nc(CN3CCN(CC=C(C)C)C(CCO)C3)ccc2c1 (centres undefined),inactive
8,Cc1ccc(C)c(OCc2n[nH]c(=S)o2)c1,21.7% (inactive)
9,NC(Cc1ccccc1)c1csc(Nc2ccc(C(F)(F)F)cn2)n1 (centres undefined),86.1% (active)
10,CCC(=O)c1cccc(-c2ccc(NC(C)=O)cc2)c1,78.7% (active)
11,O=C(Nc1ccc2c(c1)Cc1ccccc1-2)c1ccco1,90% (active)
12,CSCCCNC(=S)Nc1ccc(N2CCOCC2)cc1,20.7% (inactive)
13,O=c1cc(CSc2ccc(Cl)cc2)nc2nc[nH]n12,30% (inactive)
14,CCc1nnc(NS(=O)(=O)c2ccccc2Cl)s1,80.2% (active)
15,CC(NC(=O)c1ccc2ncsc2c1)C1CC2CCC1C2 (centres undefined),5.4% (inactive)
16,Cc1cc(C)cc(NC(=O)COc2coc(CN3CCc4ccccc43)cc2=O)c1,69.1% (active)
17,O=C1Oc2ccccc2C1=Cc1c(Cl)cccc1Cl,59% (active)
18,COc1cc(C2=NC(=Cc3ccc(N4CCOCC4)s3)C(=O)O2)cc(OC)c1OC,79.7% (active)
19,Cc1ccc(CN(C)C(=O)c2cc(Br)c[nH]2)o1,44.1% (inactive)
20,COc1cccc(CN(C)C(=O)c2cc3ccccc3o2)c1OC,39.1% (inactive)
21,CC1N(C)c2ccc(C=C(C#N)C#N)cc2C1(C)C (centres undefined),-15.1% (inactive)
22,CCc1c(C)nc(-n2nc(C)cc2NC(=O)c2cccc([N+](=O)[O-])c2C)[nH]c1=O,102% (active)

row,Compound,inhibition
1,CCOc1ncccc1C(=O)NCc1ccc(C)c(F)c1,35.2% (inactive)
2,CN(C)C=Nc1nc(-c2ccccc2)c(-c2ccccc2)s1,15.9% (inactive)
3,O=C(c1ccc(F)c(F)c1F)N1CCC(Cc2ccc(-n3cccc3)cc2)CC1,56.5% (active)
4,O=C(C=Cc1ccc(F)cc1)NCc1ccco1,29.9% (inactive)
5,COc1ccc(C(N)c2csc(Nc3cc(Oc4ccccc4)ncn3)n2)cc1 (centres undefined),58.8% (active)
6,Cc1cc2cc(NC(=O)c3ccc(CN4CC[C@H](O)C4)cc3)ccc2o1,91.8% (active)
7,O=c1ccc(-c2ccc(Cl)cc2)nn1Cc1ccccc1F,70.5% (active)
8,CNC(=O)NC(=O)CCSC(C)c1nc(-c2ccc(C)c(F)c2)no1 (centres undefined),91.8% (active)
9,CCCCCCn1c(N2CCN(c3ccccc3)CC2)nc2c1c(=O)n(C)c(=O)n2C,81.9% (active)
10,N#Cc1ccc(/C=C/C(=O)N2CCN(Cc3ccc(Br)s3)CC2)cc1,28.6% (inactive)
11,COc1cccc(Nc2nc(C(N)Cc3ccc(F)cc3)cs2)n1 (centres undefined),86.6% (active)
12,CC(C)c1ccc(NS(=O)(=O)C2CC2)cc1,30.9% (inactive)
13,Cc1cc(OCC(O)CN(Cc2ccccc2)C(C)(C)C)ccc1[N+](=O)[O-] (centres undefined),0.53% (inactive)
14,CCOC(=O)c1nn(-c2ccc(C)cc2)c(=O)cc1N1CCN(c2ccccc2OC)CC1,38.5% (inactive)
15,CC(OC(=O)c1ccc(OCc2ccccc2)cc1)c1nnc(-c2ccccc2)o1 (centres undefined),26.8% (inactive)
16,OCC1(CCc2ccccc2)CCCN(Cc2cc3ccccc3o2)C1 (centres undefined),23.5% (inactive)
17,CCCCCCC(C)=NNc1ccc([N+](=O)[O-])cc1,98.5% (active)
18,CCn1cc(NC(=O)c2cc3ccc(C(C)(C)C)cc3[nH]2)ccc1=O,-0.51% (inactive)
19,CCc1ccc(S(=O)(=O)N2CCC(CO)(Cc3ccc(OC)cc3)CC2)s1,15.3% (inactive)
20,O=S(=O)(NCCCNS(=O)(=O)c1ccc(Cl)cc1)c1ccc(Cl)cc1,-18.2% (inactive)
21,COc1ccc(N=C2SCCN2CC(=O)c2ccc(Cl)cc2)cc1,-4.26% (inactive)
